# An excerpt weighted towards active compounds, which were near 2.6% of everything screened.
# ATXN2 expr inh – inhibitors of ATXN2 expression; HEK-293 ATXN2-luciferase reporter, luminescence, 24 h; Potency, µM (doses to about 57 µM), for inactives: at the top dose activity change, negative = inhibition, usual class: inhibitors; actives 0.72% (n = 360,000); AID 1745845; also: potency is read from the fitted curve at half-maximal effect; % is scaled to controls: 0 for no effect and ±100 for the full control effect; nearly all actives have a fitted effect of over 55% in size
#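 ATXN2-luciferase reporter cells (luciferase flanked by upstream and downstream ATXN2 gene portions) were treated 24 h at 37 °C with compounds at up to 57 uM. SteadyGlo luminescence gave expression; GF-AFC fluorescence gave viability.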
# Giardia kill – Giardia lamblia killing; actives 0.15% (n = 340,000); activity change, % at 7.66 µM, hits read low; Giardia lamblia trophozoite viability; AID 540267; in the data active = activity change below about -80%; inconclusive = between about -30% and that limit;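 also: parasites exposed to compound for two days anaerobically before the ATP read; % is scaled to controls: 0 for no effect and ±100 for the full control effect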
#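 Trophozoites 100 cells/well + cpd; 48 hrs, 37 deg C, anaerobic. ATPLite 1-Step added, 15-30 min RT, luminescence read (ATP-based viability).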
# S2 tox – cell viability loss in ATXN counter-screen; AID 651635; actives 0.49% (n = 400,000); S2 cells (HEK-293 line with an ATXN2-luciferase reporter) viability, CellTiter-Fluor protease fluorescence, 24 h; Potency, µM (highest dose often 56.7 µM), most hits filed as cytotoxic; also: potency is read from the fitted curve at half-maximal effect; nearly all actives have a fitted effect of over 40% in size
# TGFb SMAD3 inh – TGF-b pathway inhibition | HepG2 CAGA-GFP TGF-b/SMAD3 reporter, GFP fluorescence, 18 h; TGF-beta stimulated, 500 pg/mL final | Potency, µM (highest dose often 46.1 µM), inactives show at the highest dose activity, negative = inhibition, actives largely listed as inhibitors | actives 1.2% (n = 410,000); also: potency is read from the fitted curve at half-maximal effect; % is scaled to controls: 0 for no effect and ±100 for the full control effect; nearly all actives have a fitted effect of over 65% in size
#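 First, reporter cells (HEPG2 CAGA-GFP) rested 2 h at 37 degrees C. Next, compounds were pinned in and TGF-beta added to 500 pg/mL final. After 18 h, GFP was imaged per cell and summed per well.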
# uPA surface inh – cell surface uPA generation inhibition; actives 0.31% (n = 330,000); cell surface uPA generation assay, qHTS; AID 540303; Potency, µM (series often up to 38.3 µM), without a hit: at the top dose activity change, negative = inhibition, actives largely listed as inhibitors; active = well fitted inhibition curve with a large enough effect; inconclusive = small, poorly fitted or top-dose-only effect; inactive = no such curve, though single readings can be large or run the other way; tested in mouse RAW 264.7 cells; also: potency is read from the fitted curve at half-maximal effect; % is scaled to controls: 0 for no effect and ±100 for the full control effect; nearly all actives have a fitted effect of over 55% in size
# HepG2 viability – kills HepG2 cells in TGF-b inhibitor counter-screen. HepG2 CAGA-GFP viability, ATP luminescence, 18 h. Potency, µM (doses to about 46.1 µM), inactives show top-dose activity change, negative = cytotoxicity, actives largely listed as cytotoxic. actives 0.76% (n = 410,000). AID 588856; also: potency is read from the fitted curve at half-maximal effect
#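 CellTiter-Glo luminescence gave cytotoxicity after 18 hours at 37 degrees C. The cells were HepG2 CAGA-GFP in 1% FBS DMEM, stimulated with 500 pg/mL TGF-beta after compound addition. %Activity was normalised to no-cell wells (complete cell-killing) and DMSO (no toxicity), and curves were fitted and classified.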
# The depositor's hits bear a star; i = inactive; u = inconclusive; x = no result given. Unless noted, calls follow the shape of the dose curve; as a rule, active = well fitted curve in the direction sought with a large enough effect; inconclusive = small, poorly fitted or top-dose-only effect, or another doubt; inactive = no such curve, though single readings can be large; an effect the other way counts as inactive or inconclusive.
SMILES,ATXN2 expr inh,Giardia kill,S2 tox,TGFb SMAD3 inh,uPA surface inh,HepG2 viability
CN(CCN(C)c1nc(-c2cccs2)nc2ccccc12)C(=O)OC(C)(C)C,x,-2,x,x,x,x
CC(C)CNc1ncnc2oc(-c3ccco3)c(-c3ccco3)c12,x,12,x,u,x,-28%
CN(C)S(=O)(=O)c1ccc(C(=O)Nc2nnc(-c3cccs3)o2)cc1,x,-20,u,-13%,u,-32%
Cc1cc(C)cc(OCCn2c(CCNC(=O)C3CCCCC3)nc3ccccc32)c1,x,-6,x,-2%,x,0%
C/C(Cl)=C\Cn1c(O)c(N=NC(N)=S)c2ccccc21,24µM*,0,x,u,2%,-29%
Cc1cc(N2CCN(C)CC2)nc2ccc(NC(=O)Nc3ccc(Cl)cc3)cc12,13%,x,i,36%,x,-16%
Cc1ccc(C(=O)Nc2cccc(C(F)(F)F)c2)cc1-c1ccc2nc(NCCN3CCOCC3)ncc2c1,6.1µM*,x,x,x,x,x
FC(F)(F)c1nnc(-c2ccccc2)nc1Sc1ccccc1,u,-4,x,u,-4%,-84%
O=C(NN(c1ccccc1)c1ccccc1)c1ccc([N+](=O)[O-])o1,u,-89*,u,u,-8%,-97%
Cc1ccc2nc(SCC(=O)N3CCC4(CC3)CC4C(=O)Nc3ccc(F)c(F)c3)[nH]c2c1 (stereo not given),x,x,i,x,x,x
COc1ccccc1C(=O)Nc1ccc(OCC(=O)N2CC(C)OC(C)C2)cc1 (stereo not given),6%,15,i,-2%,u,2%
C/C(=N\NC(=O)COc1ccccc1-c1ccccc1)c1cccnc1,-1%,16,i,u,6%,2%
CCN(CC)CCn1nc2c3c(cccc3c1=O)-c1ccccc1-2,10µM*,-3,u,u,u,-9%
Cc1ncc(CO)c2c1Oc1nc(-c3ccccc3)nc(SCC(=O)N3CCCCC3)c1C2,-39%,-24,14µM*,-8%,-8%,-12%
CCOc1ccc(NC(=O)Nc2c[nH]c(=O)[nH]c2=O)cc1,14%,x,i,2%,x,-1%
C[C@@H]1CN([C@H](C)CO)C(=O)c2c(c3ccccc3n2C)-c2ccccc2CO[C@H]1CN(C)Cc1ccc(Oc2ccccc2)cc1,u,x,u,16µM*,x,-52%
N=c1sc2ccccc2n1-c1ccccc1,1%,-5,i,u,x,-28%
COc1cccc(NC(=O)CN(C)C(=O)c2cc(-c3ccccc3)nn2-c2ccccc2)c1,-10%,11,i,-12%,12%,-7%
O=C(Nc1nnc(-c2cccs2)o1)c1cccc(C(F)(F)F)c1,16µM*,-19,u,u,u,-18%
O=C(c1[nH]ncc1-c1ccccc1)C1CO1 (stereo not given),1%,0,i,-14%,-3%,13µM*
COc1ccc2nccc(/C=C/c3ccc(N(C)C)cc3)c2c1,x,x,x,-16%,x,-34%
C(=N\n1cnnc1)/c1cn(Cc2ccccc2)c2ccccc12,-16%,-10,i,13µM*,-5%,-74%
CN(C)c1ccc(/C=C2\C(Cl)=Cc3ccccc32)cc1,x,x,x,-4%,x,-36%
Cc1cccc(-n2ncc3c(NC4CCCC4)ncnc32)c1,42%,x,i,47%,x,-6%
CC(=O)C[n+]1cccc(Br)c1,x,x,x,5%,x,9%
SMILES,ATXN2 expr inh,Giardia kill,S2 tox,TGFb SMAD3 inh,uPA surface inh,HepG2 viability
Cc1ccc(-c2nnc(SC(C)C(=O)NCc3ccco3)n2C)cc1 (stereo not given),x,x,x,-12%,x,-9%
O=C(Nc1ccc2ccccc2n1)c1ccccc1Cl,6%,-7,i,-5%,u,-31%
CC1(C)SCCN(S(=O)(=O)c2ccc(OCC#CCO)cc2)[C@@H]1C(=O)NO,-14%,x,x,x,x,x
COc1ccc(OC)c(NC(=O)c2nc(S(=O)(=O)Cc3ccc(F)cc3)ncc2Cl)c1,x,x,x,6.3µM*,x,8.9µM*
O=C(CN1CCCc2ccccc21)N/N=C/c1ccccc1O,28µM*,7,i,u,-9%,-32%
CN(C)S(=O)(=O)c1ccc(C(=O)Nc2nnc(-c3ccc4c(c3)CCCC4)o2)cc1,-29%,-3,u,u,4.5µM*,-26%
COc1ccc(C(=O)NCC2Cc3cc(C)cc(-c4nc5ccccc5s4)c3O2)c(OC)c1OC (stereo not given),x,x,i,x,x,x
COC(=O)c1cn([C@H]2C[C@@H](C(=O)N3CCCCCC3)N(Cc3ccsc3)C2)nn1,x,x,i,x,x,x
CCc1nc2ccc(C(=O)N3CCN(S(=O)(=O)CC)CC3)cn2c1N(C)CCC(C)C,5%,x,i,0%,x,3.2µM*
Oc1ccc(/C=C/c2nc(-c3ccccc3O)n(-c3ccccc3)n2)c(O)c1,x,x,x,11µM*,x,14µM*
Cc1ccc(CNC(=O)c2c[nH]n3c(=O)c(Cc4ccc(Cl)cc4)c(C)nc23)cc1,-22%,x,i,u,x,13µM*
COc1ccc(CNC(=S)NCc2ccc(OC(C)C)cc2)cc1,-9%,3,i,-18%,3%,18µM*
O=S(=O)(Nc1nc2ccccc2nc1Cl)c1ccc(Br)cc1,x,4,i,13µM*,u,-46%
O=C(NC(c1ccc(F)cc1)c1cnccn1)C1CCN(CCOc2ccc(Cl)cc2Cl)CC1 (stereo not given),u,x,u,u,x,-34%
O=C(N/N=C/c1cc(O)ccc1Br)c1cccnc1,2.8µM*,7,u,-27%,10µM*,-49%
COc1ccc(CNC(=O)C2CCN(c3nnc(C)c4c(C)n(-c5ccc(C)cc5)nc34)CC2)cc1,-2%,x,i,u,x,-33%
COc1ccccc1NS(=O)(=O)c1cccc(NC(=O)Nc2ccc(Cl)cc2)c1,u,-9,u,u,-4%,13µM*
CCOc1ccc(/C=N/OCC(=O)NC(c2ccccc2)c2ccccc2)cc1,-14%,-14,i,22µM*,5%,-24%
COCCNCCCn1c(C(=O)CF)c(-c2ccc(C)cc2)c2c(N)ncnc21,18%,x,x,x,x,x

# Source: PubChem
